This is an account of results in PubChem BioAssay AID651593 (National Center for Advancing Translational Sciences (NCATS), 2012).

SMILES strings stand for the structures. Out of some 1,100 compounds screened, about 860 (78%) were called active. Roughly 19% stayed inconclusive and do not appear here. The set was probably picked from earlier hits. This is one part of the list. Unmarked numbers belong to inactive results. The call rests on the fitted dose curve; in most records, active means well fitted activation curve with a large enough effect; inconclusive means small, poorly fitted or top-dose-only effect; inactive means flat fitted curve, though single readings scatter.
Potency means the concentration at half of the fitted maximal effect.

A short description of this assay: qHTS of Nrf2 Activators: Hit Validation in Primary Assay. Further: nearly all actives have a fitted effect of over 70% in size. On activation: 0% is about no effect. As to conditions: Nrf2/ARE reporter cell assay; Potency: activation; series mostly up to 46.1 µM; activation: at the top concentration. Summed up:
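AREc32 cells stably carrying an ARE-driven firefly luciferase, plated overnight, then exposed 24 h at 37 °C to compounds at several concentrations. ARE activation read as luminescence with Steady-Glo after 30 min at room temperature.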
Turning to `c1coc(CNc2ncnc3c2oc2ccccc23)c1`, the Potency was 3.66 µM (active).
For the compound `CC(=O)Nc1ccc(N=Nc2ccccc2)cc1[N+](=O)[O-]`, the Potency was 3.66 µM (active).
In the case of `Nc1c(Cl)cc(N=Nc2ccccc2)cc1Cl`, the Potency was 2.59 µM (active).
Still for that read-out and setting: the result for `CC1(C)CC[C@]2(C(=O)n3ccnc3)CC[C@]3(C)[C@H](C(=O)C=C4[C@@]5(C)C=C(C#N)C(=O)C(C)(C)[C@@H]5CC[C@]43C)[C@@H]2C1` reads 0.092 µM (active).
`Cc1nc(NCc2ccco2)nc2c1C(=O)CC(C)C2` (stereo unspecified): the Potency was 1.84 µM (active).
In the case of `Cc1noc(C)c1COc1ccccc1C(=O)NNC(=O)c1ccccc1F`, the Potency was 3.66 µM (active).
Take `Cc1csc2nc(NC(=O)c3ccccc3)sc(=O)c12`: the Potency is 8.2 µM (active).
Same read-out and setting: the result for `Fc1cccc(Cl)c1/C=N/Nc1ccccn1` reads 4.11 µM (active); that for `O=C(Nc1ccc(F)cc1)c1cc2ccccc2o1`, 3.66 µM (active).
For `O=C(Nc1cccn2ncnc12)c1cccc(C(F)(F)F)c1`, the Potency is 18.4 µM (active).
Same read-out and setting: the result for `Cc1sc2c(c1C)C(=O)NC(c1ccccc1F)N2` (stereo unspecified) reads 20.6 µM (active); that for `Cc1cccc2cc3c(nc12)-c1ccccc1C3=O`, 10.3 µM (active).
As for `COc1cc2c(cc1NC(=O)c1cccc(F)c1)CCCC2`, the Potency is 2.59 µM (active).
On the same count and under the same terms, the result for `CC(=O)Oc1ccc(-c2nc3c(C)cccc3c(=O)o2)cc1` reads 9.2 µM (active); that for `COc1ccccc1C(=O)COC(=O)c1cccs1`, 6.51 µM (active).
For `O=C1Nc2ccccc2SC1=Cc1ccccc1`, the Potency is 2.91 µM (active).
Regarding `CSc1ccc(-c2cc(=O)c3ccccc3o2)cc1`, the Potency was 2.06 µM (active).
The same measure, in the same setting: the result for `COc1c(Cl)cc(C(=O)NCc2ccco2)cc1Cl` reads 14.6 µM (active); that for `O=C1S/C(=C\C=C\c2ccco2)C(=O)N1c1ccc(O)cc1`, 2.31 µM (active); that for `Nc1c(C(=O)C2CC2)sc2nc(-c3cccs3)cc(C(F)(F)F)c12`, 2.91 µM (active).
On the same count and under the same terms, the result for `Cc1ccc(-n2nc3c([n+]2[O-])CCc2c-3no[n+]2[O-])cc1` reads 0.291 µM (active); that for `Cc1nc2nc(-c3ccccc3)nn2c(C)c1Cl`, 4.11 µM (active).
With `CC(=O)Nc1nc2cccc([N+](=O)[O-])c2s1`, the Potency is 1.84 µM (active).
The same measure, in the same setting: the value for `O=S(=O)(c1ccc(F)cc1)c1snnc1-c1ccccc1` was 18.4 µM (active); that for `C/C(=N\NC(=O)c1cccc(S(=O)(=O)N2CCCC2)c1)c1ccco1` was 2.31 µM (active); that for `O=C(NC(=S)Nc1cc([N+](=O)[O-])ccc1Cl)c1ccccc1` was 2.31 µM (active).
For `CSc1ccc(C2NN=C(c3ccccc3)S2)cc1` (stereo unspecified), the Potency is 2.31 µM (active).
As to `CC1=NC(=O)C(N=Nc2cccc(O)c2)N1c1ccccc1` (stereo unspecified), the Potency is 7.31 µM (active).
On the same count and under the same terms, the value for `COCCN(C(=O)COC(=O)/C=C/c1ccccc1Cl)c1c(N)n(Cc2ccccc2)c(=O)[nH]c1=O` was 11.6 µM (active); that for `Cc1ccc(S(=O)(=O)c2cc3ccccc3oc2=O)cc1` was 8.2 µM (active); that for `O=C(/C=C/c1ccc2c(c1)OCO2)c1ccc(O)cc1O` was 14.6 µM (active).
`Cn1ccsc1=NC(=O)c1ccc([N+](=O)[O-])o1`: the Potency was 5.17 µM (active).
On the same count and under the same terms, the value for `O=Cc1c(NCc2ccco2)nc2ccccn2c1=O` was 1.64 µM (active).
Turning to `O=c1cc(-c2ccco2)nc(SCc2cccc(Cl)c2)[nH]1`, the Potency was 1.16 µM (active).
Same read-out and setting: the value for `CCn1c(/C=C/c2ccccc2[N+](=O)[O-])nc2ccccc2c1=O` was 3.66 µM (active).
As for `Oc1ccc(Cl)cc1-c1cc(-c2ccco2)[nH]n1`, the Potency was 3.66 µM (active).
Same read-out and setting: the result for `O=C(c1ccco1)c1cc2c(ccc3ccccc32)oc1=O` reads 9.2 µM (active); that for `COc1ccccc1C=Cc1ccnc2ccccc12`, 2.06 µM (active); that for `Cc1ccc(CNC(=O)c2sccc2-n2cccc2)cc1`, 5.17 µM (active).
Still for that read-out and setting: the value for `CC(=O)Oc1c(-c2ccco2)oc2ccccc2c1=O` was 0.651 µM (active); that for `O=c1cc(-c2ccccc2)nc2c(Cl)cc(Cl)cn12` was 3.66 µM (active); that for `COC(=O)c1sccc1NC(=O)Nc1ccc(Cl)c(Cl)c1` was 14.6 µM (active).
Consider `Cc1ccc(NC(=O)c2cc(=O)c3ccccc3o2)cc1`, for which the Potency is 20.6 µM (active).
Consider `O=C(CSc1ccc(-c2ccco2)nn1)N1CCCC1`, for which the Potency is 1.84 µM (active).
As to `CCN(CC)CCNC(=O)C(Cl)=C1C(Cl)=C(Cl)C(Cl)=C1Cl`, the Potency was 3.66 µM (active).
Turning to `CS/C(=C\C(=O)c1ccco1)Nc1ccccc1Cl`, the Potency is 4.61 µM (active).
As for `O=[N+]([O-])c1cccc(-c2cnc3ccccc3n2)c1`, the Potency is 6.51 µM (active).
Same read-out and setting: the result for `COc1cc(/C=N/Nc2nc3ccccc3s2)ccc1OC(=O)c1ccccc1F` reads 4.61 µM (active).
With `Cc1ccc(-c2cc(-c3cccc(F)c3)n[nH]2)c(O)c1`, the Potency was 2.59 µM (active).
The same measure, in the same setting: the result for `Cc1cccn2c(=O)c(C=NCCO)c(NCc3ccco3)nc12` reads 2.59 µM (active).
As to `[O-][n+]1onc2c3cc(-c4ccccc4)nnc3ccc21`, the Potency was 8.2 µM (active).
The same measure, in the same setting: the result for `O=C1CSC(=S)N1Cc1cccnc1` reads 10.3 µM (active).
In the case of `N#CC(=C1C=CC(=NO)C(Cl)=C1)c1ccccc1`, the Potency was 5.17 µM (active).
Same read-out and setting: the result for `CSc1ccccc1NC(=O)c1cc(-c2cccs2)on1` reads 2.91 µM (active); that for `Cc1nc(NC(=O)c2ccc(Br)o2)ccc1Br`, 9.2 µM (active).
Take `COC(=O)c1scc(C)c1NC(=O)c1ccc(Cl)cc1`: the Potency was 3.66 µM (active).
In the case of `Fc1ccc(-c2nc3c4ccccc4ccn3c2Cc2ccccc2C(F)(F)F)cc1`, the Potency was 7.31 µM (active).
The same measure, in the same setting: the result for `O=C(Nc1nnc(-c2ccccc2F)s1)Nc1ccccc1F` reads 1.84 µM (active); that for `CN1CCN(c2sc(S(C)(=O)=O)nc2S(=O)(=O)c2ccc(Cl)cc2)CC1`, 8.2 µM (active); that for `COc1ccccc1Cc1c(-c2ccco2)nc2ccc(Cl)cn12`, 16.4 µM (active).
Still for that read-out and setting: the result for `O=C(Nc1cc(Br)ccc1O)c1cnn2c(C(F)F)cc(C3CC3)nc12` reads 3.26 µM (active); that for `O=C1/C(=C\c2ccco2)NC(=S)N1c1ccccc1`, 3.66 µM (active); that for `COc1ccc(N2C(=O)/C(=C\c3ccco3)N=C2SCC(N)=O)cc1Cl`, 1.64 µM (active).
As to `CSc1nsc(SC)c1C(=O)Nc1ccc(C)cc1`, the Potency is 16.4 µM (active).
Same read-out and setting: the value for `N#Cc1c(-c2ccco2)cc(-c2ccc(F)cc2)nc1N` was 2.31 µM (active); that for `Cc1ccc(N=C/C(C(=O)C(F)(F)F)=C(\O)c2ccco2)cc1Cl` was 7.31 µM (active).
Same read-out and setting: the value for `Cc1ccc(C(=O)Nc2nc(-c3ccco3)c(-c3ccco3)s2)o1` was 0.92 µM (active); that for `Cc1nn(C)c(C)c1/C=C(/C(=O)C(C)(C)C)n1cncn1` was 11.6 µM (active); that for `O=c1oc2ccccc2cc1-c1nc(-c2cccs2)cs1` was 3.66 µM (active).
`CSc1nc(Oc2ccc3ccccc3c2)c2sccc2n1`: the Potency is 5.8 µM (active).
On the same count and under the same terms, the value for `CCn1c(SCC(=O)N/N=C/C=C/c2ccco2)nc2ccccc21` was 1.46 µM (active).
`O=C(C=Cc1ccccc1Cl)c1ccccc1`: the Potency was 18.4 µM (active).
Still for that read-out and setting: the result for `CCN(C(=O)Cn1nnc2sc(-c3ccccc3)cc2c1=O)c1cccc(C)c1` reads 2.31 µM (active); that for `c1ccc(N2CC3COc4ccccc4C3=N2)cc1` (stereo unspecified), 2.59 µM (active).
On the same count and under the same terms, the result for `COc1cc2c(cc1NC(=O)c1ccccc1F)CCCC2` reads 6.51 µM (active).
In the case of `CCc1nn2c(-c3ccco3)ccnc2c1-c1ccccc1`, the “activation” value is 9.08%.
As for `O=C(Nc1cccc([N+](=O)[O-])c1)c1[nH]ncc1Cl`, the Potency is 5.8 µM (active).
On the same count and under the same terms, the result for `COC(=O)c1sccc1NC(=O)c1cccc(Cl)c1` reads 20.6 µM (active); that for `CC(=O)Nc1ccc(S(=O)(=O)c2ccnc3cc(Cl)ccc23)cc1`, 14.6 µM (active); that for `O=C(Nc1ccc(OC(F)F)cc1)c1ncc(Cl)c(Cl)c1Cl`, 16.4 µM (active).
Same read-out and setting: the result for `Cc1ccc(-c2cc(C(F)(F)F)c(C#N)c(SCCC#N)n2)o1` reads 2.59 µM (active); that for `C/C(=N\Nc1ccc2nncn2n1)c1ccc(Cl)s1`, 3.66 µM (active).
Same read-out and setting: the value for `CC(C)(C)c1csc(NC(=O)CCS(=O)(=O)c2ccc(F)cc2)n1` was 20.6 µM (active); that for `O=C1C=C(C#Cc2ccccc2)C[C@@H](c2ccc(F)cc2)C1` was 11.6 µM (active).
With `O=C(CSc1nccc(-c2cccs2)n1)Nc1cccc(Cl)c1Cl`, the Potency was 2.31 µM (active).
With `Nc1ccc2c(c1)Cc1c(F)cccc1-2`, the Potency was 18.4 µM (active).
Still for that read-out and setting: the result for `Cc1ccc(C)c(-c2nnc(NC(=O)c3ccc([N+](=O)[O-])o3)o2)c1` reads 2.91 µM (active); that for `Cc1ccc(Cl)c2sc(NC(=O)C3CC3)nc12`, 5.8 µM (active).
As to `Cn1c(SCC(=O)N/N=C/C=C\c2ccco2)nc2ccccc21`, the Potency was 2.59 µM (active).
The same measure, in the same setting: the value for `Cc1cccc(-c2nnc(-c3cccc4ccccc34)o2)c1` was 5.17 µM (active); that for `O=C(/C=C/c1ccco1)Nc1cccc(S(=O)(=O)N2CCOCC2)c1` was 8.2 µM (active); that for `O=c1oc2ccc(Br)cc2cc1-c1nc2ccccc2o1` was 23.1 µM (active).
Consider `O=C(Nc1ccc(Br)c(Cl)c1)c1ccco1`, for which the Potency is 2.06 µM (active).
The same measure, in the same setting: the value for `Cc1ccc(C(=O)/C=C/c2ccc(-c3ccccc3[N+](=O)[O-])o2)cc1` was 2.06 µM (active).
Take `COc1ccc(OC)c(NC(=O)C(C#N)=Cc2ccco2)c1`: the Potency was 6.51 µM (active).
Same read-out and setting: the value for `COC(=O)c1ccccc1NC(=O)/C=C/c1ccco1` was 0.411 µM (active); that for `Oc1ccc(Cl)cc1N=Cc1sc2ccccc2c1Cl` was 6.51 µM (active).
Consider `O=C(N/N=C\c1ccco1)Nc1cccc(Cl)c1`, for which the Potency was 2.31 µM (active).
As for `O=C(N/N=C/C(Br)=C/c1ccccc1)c1ccc([N+](=O)[O-])cc1`, the Potency is 18.4 µM (active).
Take `Nc1nccc(/C=C/c2c(F)cccc2Cl)n1`: the Potency is 9.2 µM (active).
Turning to `COc1cccc(NC(=O)c2cc(Cl)nnc2Cl)c1`, the Potency is 18.4 µM (active).
